Reference: a collection of fitness landscapes (doi:10.1126/science.1257360)
The full ranking holds about 140,000 sequences; the median of “enrichment ratio after two sorts for PhoP signalling” is about 0, and the highest 2% start at about 11. Only a selection was taken, and the highest values are over-represented in it overall.

B1: PhoQ; a variant is named by its letters at X, in order, P23837 (parent)
chain: MKKLLRLFFPLSLRVRFLLATAAVVLVLSLAYGMVALIGYSVSFDKTTFRLLRGESNLFYTLAKWENNKLHVELPENIDKQSPTMTLIYDENGQLLWAQRDVPWLMKMIQPDWLKSNGFHEIEADVNDTSLLLSGDHSIQQQLQEVREDDDDAEMTHSVAVNVYPATSRMPKLTIVVVDTIPVELKSSYMVWSWFIYVLSANLLLVIPLLWVAAWWSLRPIEALAKEVRELEEHNRELLNPATTRELTSLVRNLNRLLKSERERYDKYRTTLTDLTHSLKTPLXXLQXXLRSLRSEKMSVSDAEPVMLEQISRISQQIGYYLHRASMRGGTLLSRELHPVAPLLDNLTSALNKVYQRKGVNISLDISPEISFVGEQNDFVEVMGNVLDNACKYCLEFVEISARQTDEHLYIVVEDDGPGIPLSKREVIFDRGQRVDTLRPGQGVGLAVAREITEQYEGKIVAGESMLGGARMEVIFGRQHSAPKDE

Variants of: B1
Experiment: enrichment ratio after two sorts for PhoP signalling (ratio (wild type AVST 3.29)); higher = more functional
Settings: with PhoP (E. coli)

QHTA and ETDE cannot be ordered by enrichment ratio: ≤ 0.25 for the first, ≤ 0.25 for the second.

HVCH and YWCH cannot be ordered by enrichment ratio: ≤ 0.25 for the first, ≤ 0.25 for the second.

First: DMCH
Second: TECH
The enrichment ratio of the first is lower: ≤ 0.25 for the first, 27.7 for the second.

Compared with NECH, MFCH is lower in enrichment ratio: 18 for the first, ≤ 0.25 for the second.

QECH and HPCH cannot be ordered by enrichment ratio: ≤ 0.25 for the first, ≤ 0.25 for the second.

Compared with MECH, FIVW is lower in enrichment ratio: 56.6 for the first, ≤ 0.25 for the second.

MRRQ and KFHY cannot be ordered by enrichment ratio: ≤ 0.25 for the first, ≤ 0.25 for the second.

FGDH and EQSM cannot be ordered by enrichment ratio: ≤ 0.25 for the first, ≤ 0.25 for the second.

Going from YMLV to NWGV, the enrichment ratio falls from 0.756 to ≤ 0.25.

AFIT and IIPL cannot be ordered by enrichment ratio: ≤ 0.25 for the first, ≤ 0.25 for the second.

Compared with GNMM, GIGW is higher in enrichment ratio: 0.333 for the first, 16 for the second.

Compared with GITM, GIWM is lower in enrichment ratio: 10.3 for the first, ≤ 0.25 for the second.

Going from GIHW to GIGM, the enrichment ratio rises from ≤ 0.25 to 36.1.

GNGW and GITH cannot be ordered by enrichment ratio: ≤ 0.25 for the first, ≤ 0.25 for the second.

GNAH and GIYM cannot be ordered by enrichment ratio: ≤ 0.25 for the first, ≤ 0.25 for the second.

Going from GIAH to GIMM, the enrichment ratio falls from 22.5 to 17.3.

RCKT and KSCR cannot be ordered by enrichment ratio: ≤ 0.25 for the first, ≤ 0.25 for the second.

YPKK and TDMP cannot be ordered by enrichment ratio: ≤ 0.25 for the first, ≤ 0.25 for the second.

PKYN and IVYH cannot be ordered by enrichment ratio: ≤ 0.25 for the first, ≤ 0.25 for the second.

QMPA and LKRS cannot be ordered by enrichment ratio: ≤ 0.25 for the first, ≤ 0.25 for the second.

KQPM and RNQP cannot be ordered by enrichment ratio: ≤ 0.25 for the first, ≤ 0.25 for the second.

WSPR and NEWG cannot be ordered by enrichment ratio: ≤ 0.25 for the first, ≤ 0.25 for the second.

IPQP and MNPP cannot be ordered by enrichment ratio: ≤ 0.25 for the first, ≤ 0.25 for the second.

Going from CSHW to PKLP, the enrichment ratio rises from ≤ 0.25 to 0.31.

FDCK and KLPV cannot be ordered by enrichment ratio: ≤ 0.25 for the first, ≤ 0.25 for the second.

GIGQ and GIHF cannot be ordered by enrichment ratio: ≤ 0.25 for the first, ≤ 0.25 for the second.

Compared with GIMT, GITF is higher in enrichment ratio: 12.6 for the first, 18.4 for the second.

Compared with GIMQ, GNSA is lower in enrichment ratio: 11.4 for the first, 2.7 for the second.

GNMT and GISR cannot be ordered by enrichment ratio: ≤ 0.25 for the first, ≤ 0.25 for the second.

First: GILT
Second: GISA
The enrichment ratio of the first is lower: 3.61 for the first, 13 for the second.

GIGG and GNTF cannot be ordered by enrichment ratio: ≤ 0.25 for the first, ≤ 0.25 for the second.

WKTM and RKLH cannot be ordered by enrichment ratio: ≤ 0.25 for the first, ≤ 0.25 for the second.

GFLH and TNCW cannot be ordered by enrichment ratio: ≤ 0.25 for the first, ≤ 0.25 for the second.

LAHQ and MIEG cannot be ordered by enrichment ratio: ≤ 0.25 for the first, ≤ 0.25 for the second.

RYNY and GTMC cannot be ordered by enrichment ratio: ≤ 0.25 for the first, ≤ 0.25 for the second.

GNAW and WIVV cannot be ordered by enrichment ratio: ≤ 0.25 for the first, ≤ 0.25 for the second.

Going from GNVV to GNMC, the enrichment ratio falls from 5.22 to ≤ 0.25.

GITD and GYLR cannot be ordered by enrichment ratio: ≤ 0.25 for the first, ≤ 0.25 for the second.

Going from GIAW to GNLR, the enrichment ratio falls from 21.6 to ≤ 0.25.

Going from GILR to GIVV, the enrichment ratio falls from 12.2 to 11.3.

Compared with GIMC, MDVY is lower in enrichment ratio: 17.3 for the first, ≤ 0.25 for the second.

LSLS and IAET cannot be ordered by enrichment ratio: ≤ 0.25 for the first, ≤ 0.25 for the second.

ECYK and KLTV cannot be ordered by enrichment ratio: ≤ 0.25 for the first, ≤ 0.25 for the second.

LQYA and LGNN cannot be ordered by enrichment ratio: ≤ 0.25 for the first, ≤ 0.25 for the second.

QGIH and EKVT cannot be ordered by enrichment ratio: ≤ 0.25 for the first, ≤ 0.25 for the second.

YIEP and HLIK cannot be ordered by enrichment ratio: ≤ 0.25 for the first, ≤ 0.25 for the second.

First: GNLG
Second: GNAG
The enrichment ratio of the first is higher: 5.07 for the first, 0.269 for the second.

Compared with GITK, GILG is lower in enrichment ratio: 16 for the first, 12.3 for the second.

Compared with GISK, GISS is higher in enrichment ratio: 4.87 for the first, 13.5 for the second.

First: GNTK
Second: GIMG
The enrichment ratio of the first is lower: ≤ 0.25 for the first, 8.1 for the second.

Compared with GIAG, GITG is lower in enrichment ratio: 15.6 for the first, 2.48 for the second.

Going from GITI to GNSS, the enrichment ratio falls from 5.68 to 5.64.

RNAN and KNTS cannot be ordered by enrichment ratio: ≤ 0.25 for the first, ≤ 0.25 for the second.

TMDQ and AWAD cannot be ordered by enrichment ratio: ≤ 0.25 for the first, ≤ 0.25 for the second.

RVNY and YHMP cannot be ordered by enrichment ratio: ≤ 0.25 for the first, ≤ 0.25 for the second.

AFVI and SYPA cannot be ordered by enrichment ratio: ≤ 0.25 for the first, ≤ 0.25 for the second.

First: GILQ
Second: GITA
The enrichment ratio of the first is higher: 17.5 for the first, 7.39 for the second.

First: GNLQ
Second: GIAT
The enrichment ratio of the first is higher: 5.83 for the first, ≤ 0.25 for the second.

Compared with GISM, GIWI is lower in enrichment ratio: 18.4 for the first, ≤ 0.25 for the second.

Compared with GIYI, GNAS is higher in enrichment ratio: 0.548 for the first, 4.84 for the second.

First: GILA
Second: GIAS
The enrichment ratio of the first is lower: 11.3 for the first, 14.2 for the second.

First: GISF
Second: GNSM
The enrichment ratio of the first is lower: 8.06 for the first, 10.6 for the second.

EYAS and LGCH cannot be ordered by enrichment ratio: ≤ 0.25 for the first, ≤ 0.25 for the second.

Going from TLYV to LEIN, the enrichment ratio falls from 0.293 to ≤ 0.25.

EYMV and RHQP cannot be ordered by enrichment ratio: ≤ 0.25 for the first, ≤ 0.25 for the second.

Compared with GIME, GICE is lower in enrichment ratio: 13.3 for the first, 6.08 for the second.

GNME and DICD cannot be ordered by enrichment ratio: ≤ 0.25 for the first, ≤ 0.25 for the second.

EHLY and FVVK cannot be ordered by enrichment ratio: ≤ 0.25 for the first, ≤ 0.25 for the second.

First: ASQM
Second: KSSF
The enrichment ratio of the first is higher: 2.47 for the first, ≤ 0.25 for the second.

Compared with ASSF, VRSM is lower in enrichment ratio: 11.3 for the first, ≤ 0.25 for the second.

Compared with ASGR, ASSM is higher in enrichment ratio: ≤ 0.25 for the first, 19.3 for the second.

Compared with VGAL, GWCN is lower in enrichment ratio: 0.829 for the first, ≤ 0.25 for the second.

Compared with SMML, KYML is lower in enrichment ratio: 14.5 for the first, ≤ 0.25 for the second.

Compared with STML, NMML is lower in enrichment ratio: 13.4 for the first, ≤ 0.25 for the second.

Compared with SWML, TIML is higher in enrichment ratio: ≤ 0.25 for the first, 2.74 for the second.

Going from SNML to HEML, the enrichment ratio falls from 15.9 to ≤ 0.25.

Going from SGML to SYML, the enrichment ratio falls from 17.4 to 0.252.

SGEL and AVQL cannot be ordered by enrichment ratio: ≤ 0.25 for the first, ≤ 0.25 for the second.

Compared with YNMI, IVRK is lower in enrichment ratio: 0.268 for the first, ≤ 0.25 for the second.

First: TQMH
Second: IKMM
The enrichment ratio of the first is higher: 9.69 for the first, ≤ 0.25 for the second.

WGHD and SQFI cannot be ordered by enrichment ratio: ≤ 0.25 for the first, ≤ 0.25 for the second.

Going from RPFT to SLML, the enrichment ratio rises from ≤ 0.25 to 7.15.

Compared with SCML, IIML is lower in enrichment ratio: 11.2 for the first, ≤ 0.25 for the second.

First: SIML
Second: SSML
The enrichment ratio of the first is lower: 6.65 for the first, 23.6 for the second.

First: SRML
Second: SAKL
The enrichment ratio of the first is higher: 4.3 for the first, ≤ 0.25 for the second.

Compared with SPML, SAML is higher in enrichment ratio: ≤ 0.25 for the first, 16.5 for the second.

HYKH and GCEP cannot be ordered by enrichment ratio: ≤ 0.25 for the first, ≤ 0.25 for the second.

RQGY and QLWN cannot be ordered by enrichment ratio: ≤ 0.25 for the first, ≤ 0.25 for the second.

First: QQRM
Second: QTWI
The enrichment ratio of the first is lower: ≤ 0.25 for the first, 3.53 for the second.

Going from QGWN to FTWN, the enrichment ratio falls from 16.6 to ≤ 0.25.

FFWN and FVWN cannot be ordered by enrichment ratio: ≤ 0.25 for the first, ≤ 0.25 for the second.

First: QSQN
Second: QQNM
The enrichment ratio of the first is lower: ≤ 0.25 for the first, 16.3 for the second.

Compared with QSWN, IQNM is lower in enrichment ratio: 21.4 for the first, ≤ 0.25 for the second.

First: QTWN
Second: QVFE
The enrichment ratio of the first is higher: 16.8 for the first, ≤ 0.25 for the second.

EYFQ and FTGV cannot be ordered by enrichment ratio: ≤ 0.25 for the first, ≤ 0.25 for the second.

FFRA and LYHH cannot be ordered by enrichment ratio: ≤ 0.25 for the first, ≤ 0.25 for the second.

EIFG and NAWN cannot be ordered by enrichment ratio: ≤ 0.25 for the first, ≤ 0.25 for the second.

KAWN and QRWL cannot be ordered by enrichment ratio: ≤ 0.25 for the first, ≤ 0.25 for the second.

Compared with QPWL, MAWI is higher in enrichment ratio: ≤ 0.25 for the first, 8.24 for the second.

Going from FPWN to MAWL, the enrichment ratio rises from ≤ 0.25 to 12.

Going from TPWN to QSWL, the enrichment ratio rises from ≤ 0.25 to 11.6.

First: MAWN
Second: QQWN
The enrichment ratio of the first is higher: 23.5 for the first, 13.8 for the second.

For FCWL, the enrichment ratio was ≤ 0.25.
